# Laboratory results reported in PubChem BioAssay (EPA / NIEHS).
# Results filed as inconclusive are left out. Activity calls are given as the source filed them. How the source made its calls, unless noted: active means hit-call score of the fitted dose curve at least 0.9, where 1 is the maximum; inactive means score below 0.9.
# What was measured:
# [1] = read-out: Interleukin 17A (IL17A), IL17A (gene 3605); experiment: BSK_BT_xIL17A: BioMAP Diversity Plus: BT Assay for Interleukin 17A (IL17A) Biomarker Activity (AID 2284229); settings: primary human B cells with PBMC
# In short: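 Luminex xMAP quantification of secreted IL-17A after 24 h chemical exposure of a primary human B cell/PBMC co-culture. Signal increases fitted relative to DMSO negative control.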
# [2] = read-out: Tumor necrosis factor (Homo sapiens) (UniProt P01375); experiment: BSK_BT_xTNFa: BioMAP Diversity Plus: BT Assay for Tumor necrosis factor alpha (TNF-alpha) Biomarker Activity (AID 2284230); settings: primary human B cells with PBMC
# In short: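 Compounds were added to a B cell plus PBMC co-culture, and after 24 h secreted TNF-alpha was quantified with Luminex xMAP technology, with responses fitted upward from the DMSO control.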
# [3] = read-out: Vascular cell adhesion molecule 1 (VCAM1), VCAM1 (gene 7412); experiment: BSK_MyoF_VCAM1: BioMAP Diversity Plus: MyoF Assay for Vascular cell adhesion molecule 1 (VCAM1) Biomarker Activity (AID 2284231); settings: primary human lung fibroblasts
# In short: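 ELISA readout of VCAM-1 on human lung fibroblast cultures 24 hours after dosing, analyzed for signal gain relative to DMSO. Overt cytotoxicity was checked by sulforhodamine B total-protein staining in parallel cultures.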
# [4] = read-out: Interleukin 17F (IL17F), IL17F (gene 112744); experiment: BSK_BT_xIL17F: BioMAP Diversity Plus: BT Assay for Interleukin 17F (IL17F) Biomarker Activity (AID 2284243); settings: primary human B cells with PBMC
# In short: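 Human B cells co-cultured with PBMC; secreted IL-17F quantified by LumineX xMAP 24 hours after chemical dosing. Activity fitted in the positive direction against DMSO negative control as baseline.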
# [5] = read-out: Actin alpha 1 (ACTA1), ACTA1 (gene 58); experiment: BSK_MyoF_ACTA1: BioMAP Diversity Plus: MyoF Assay for Actin alpha 1 (ACTA1) Biomarker Activity (AID 2284244); settings: primary human lung fibroblasts
# In short: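 MyoF fibroblast system (human lung); a-SMA quantified via ELISA at 24 h; DMSO-normalised, gain-of-signal endpoint.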
# [6] = read-out: Basic fibroblast growth factor (bFGF), FGF2 (gene 2247); experiment: BSK_MyoF_bFGF: BioMAP Diversity Plus: MyoF Assay for Basic fibroblast growth factor (bFGF) Biomarker Activity (AID 2284246); settings: primary human lung fibroblasts
# In short: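 Fibroblasts from human lung, 24 h dosing. bFGF by ELISA; gain of signal over DMSO.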
# [7] = read-out: Collagen IV, COL4A1 (gene 1282); experiment: BSK_MyoF_CollagenIV: BioMAP Diversity Plus: MyoF Assay for Collagen IV Biomarker Activity (AID 2284247); settings: primary human lung fibroblasts
# In short: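 Lung fibroblasts (human primary) treated with chemicals were assayed after 24 h for Collagen IV using an ELISA, with DMSO serving as negative control and baseline for a positive-direction fit.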
# [8] = read-out: Monokine induced gamma interferon (MIG), CXCL9 (gene 4283); experiment: BSK_KF3CT_MIG: BioMAP Diversity Plus: KF3CT Assay for Monokine induced gamma interferon (MIG) Biomarker Activity (AID 2284248); settings: primary human keratinocytes with fibroblasts
# In short: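 Parallel cultures were stained with SRB (560 nm) to check cytotoxicity. MIG was quantified by ELISA in a primary human skin keratinocyte/fibroblast co-culture 24 h post-dosing, with gain of signal fitted relative to DMSO.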
# [9] = read-out: Vascular cell adhesion molecule 1 (VCAM1), VCAM1 (gene 7412); experiment: BSK_BF4T_VCAM1: BioMAP Diversity Plus: BF4T Assay for Vascular cell adhesion molecule 1 (VCAM1) Biomarker Activity (AID 2284249); settings: primary human bronchial epithelial cells with fibroblasts
# In short: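 Cell-surface VCAM-1 quantified by ELISA after 24 h chemical exposure of human bronchial epithelial/dermal fibroblast co-cultures, with SRB staining in parallel wells for cytotoxicity; DMSO baseline, positive-direction fitting.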
# [10] = read-out: Plasminogen activator inhibitor-1 (PAI1), SERPINE1 (gene 5054); experiment: BSK_KF3CT_PAI1: BioMAP Diversity Plus: KF3CT Assay for Plasminogen activator inhibitor-1 (PAI1) Biomarker Activity (AID 2284252); settings: primary human keratinocytes with fibroblasts
# In short: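 In this co-culture of primary human keratinocytes and foreskin fibroblasts, PAI-1 was measured by ELISA at 24 h and fitted upward from DMSO.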
# [11] = read-out: Monocyte Chemoattractant Protein-1 (MCP1), CCL2 (gene 6347); experiment: BSK_IMphg_MCP1: BioMAP Diversity Plus: IMphg Assay for Monocyte Chemoattractant Protein-1 (MCP1) Biomarker Activity (AID 2284253); settings: primary human endothelial cells with macrophages
# In short: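 ELISA readout of MCP-1 at 24 hours in IMphg co-cultures of venular endothelial cells and macrophages, normalised to DMSO; parallel cultures stained with sulforhodamine B for overt cytotoxicity.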
# [12] = read-out: Interleukin-8 (IL8), CXCL8 (gene 3576); experiment: BSK_KF3CT_IL8: BioMAP Diversity Plus: KF3CT Assay for Interleukin-8 (IL8) Biomarker Activity (AID 2284254); settings: primary human keratinocytes with fibroblasts
# In short: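 IL-8 by ELISA in primary human skin co-culture (keratinocytes plus fibroblasts) 24 h post-dose, DMSO as baseline. Cytotoxicity assessed in parallel by sulforhodamine B total-protein staining.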
# [13] = UKN2_HCS_IMR90_cell_viability: Viability Assessment in the University of Konstanz (UKN) Leist Lab Neural Crest Cell Migration Assay in human induced IMR90 Pluripotent Stem Cells (UKN2) (AID 2284233);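 further: cells exposed to compound for 24 h after a 24 h migration phase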
# In short: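 Viability read as calcein-AM fluorescence by high-content imaging, Hoechst co-stain, 30 min. Human iPSC (IMR90) neural crest cells had migrated 24 h into stopper-defined gaps before 24 h chemical exposure. Fitted bidirectionally relative to DMSO.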
# [14] = CCTE_Mundy_HCI_Cortical_NOG_NeuronCount: CCTE's Neurite Outgrowth Assay in rat cortical cells for Neuron Count, Mundy Lab (AID 2284236; active means hit-call score of the fitted dose curve at least 0.9, where 1 is the maximum;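 further: neurons counted by imaging betaIII-tubulin and Hoechst stained cortical cells; cells exposed to compound for about 48 hours before fixation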)
# In short: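 Read-out: neuron number by high-content imaging of betaIII-tubulin (Alexa Fluor-488) and Hoechst-labelled rat primary cortical cells.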
# [15] = CCTE_Mundy_HCI_Cortical_NOG_BPCount: CCTE's Neurite Outgrowth Assay in rat cortical cells for Branch Point Count, Mundy Lab (AID 2284237)
# In short: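 Measured 50.33 h after dosing, this morphology endpoint uses rat primary cortical cultures labelled for betaIII-tubulin. Branch points are quantified by high-content imaging, with DMSO as negative control and baseline.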
# [16] = CCTE_Mundy_HCI_hNP1_Casp3_7: CCTE's Caspase-Glo 3/7 Assay in human neuroprogenitor cells for Apoptosis, Mundy Lab (AID 2284240)
# In short: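 Luminescent caspase-3/7 readout, 26.5 h post-dose, in human neural progenitor cells from WA09 embryonic stem cells. Cells grew 40–44 h at 37 °C, 5% CO2 before chemical addition. Activity analysed as signal increase over DMSO baseline.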
# [17] = CCTE_Mundy_HCI_hNP1_CellTiter: CCTE's Cell Titer-Glo 2 Assay in human neuroprogenitor cells for Viability, Mundy Lab (AID 2284241; active means hit-call score of the fitted dose curve at least 0.9, where 1 is the maximum)
# In short: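 Viability read as luminescent ATP content (CellTiter-Glo, 30 min room temperature) twenty-four hours after dosing, relative to DMSO. Cells: WA09-derived hNP1 neuroprogenitors on poly-L-ornithine/laminin, plated 40 to 44 hours before chemical.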
# [18] = CCTE_Mundy_HCI_Cortical_Synap_Neur_Matur_NeuronCount: CCTE's Synaptogenesis and Neurite Maturation Assay in rat cortical cells for Neuron Count, Mundy Lab (AID 2284242; active means hit-call score of the fitted dose curve at least 0.9, where 1 is the maximum;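 on AC50: hits reduce neuron count versus DMSO baseline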)
# In short: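 Measured at DIV 12: fluorescently labelled neurons (Hoechst nuclei, MAP2) in rat primary cortical cultures, counted by high-content imaging. AraC suppressed glia from DIV 5; DMSO served as negative control.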
# [19] = TAMU_HCS_1.5hr_SingleDonor1434_Cytotoxicity: Cytotoxicity Assessment using High-content Screening (HCS) Fluorescent Imaging for the Texas A&M University (TAMU) 1.5-hr Human Induced Pluripotent Stem Cell (iPSC)-derived Cardiotoxicity Assay (AID 2284234; active means hit-call score of the fitted dose curve at least 0.9, where 1 is the maximum)
# In short: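 Nuclear counts from Hoechst 33342 imaging define cytotoxicity here, with EC10 (10% cell-count loss relative to DMSO) as point of departure. iPSC cardiomyocytes received 0.2-100 uM test chemical in 0.5% DMSO for 1.5 h at 37 C.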
# [20] = TAMU_PeakParms_SingleDonor1434_QT: Texas A&M University (TAMU) 1.5-hr Human Induced Pluripotent Stem Cell (iPSC)-derived Cardiomyocytes Calcium (Ca+2) Flux Assay for Cardiotoxicity: QT (decay-rise ratio) (AID 2284235; active means hit-call score of the fitted dose curve at least 0.9, where 1 is the maximum)
# In short: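 Decay/rise ratio of calcium-flux fluorescence scored after 90 min exposure (37C) of donor 1434 iPSC cardiomyocytes to 0.2–100 uM (0.5% DMSO). Beat-cessation and severe-notch points removed; POD is EC05, a 5% rise over DMSO.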
# Sequence of Tumor necrosis factor (Homo sapiens) (P01375 whole entry, looked up): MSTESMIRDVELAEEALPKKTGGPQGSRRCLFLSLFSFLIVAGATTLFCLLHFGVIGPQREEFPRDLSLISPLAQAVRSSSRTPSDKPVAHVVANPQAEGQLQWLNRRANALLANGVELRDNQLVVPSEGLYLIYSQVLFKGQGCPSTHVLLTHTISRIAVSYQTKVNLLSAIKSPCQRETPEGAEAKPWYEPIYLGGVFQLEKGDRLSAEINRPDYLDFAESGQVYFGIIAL
structure (smiles),measurement,setting,value
O=S(=O)(F)C(F)(F)C(F)(F)C(F)(F)C(F)(F)C(F)(F)C(F)(F)C(F)(F)C(F)(F)F,outcome,[1],inactive
same,outcome,[2],inactive
same,outcome,[3],inactive
same,outcome,[4],inactive
same,outcome,[5],inactive
same,outcome,[6],inactive
same,outcome,[7],inactive
same,outcome,[8],inactive
same,outcome,[9],inactive
same,outcome,[10],inactive
same,outcome,[11],inactive
same,outcome,[12],inactive
CCOP(=S)(OCC)SCSCC,outcome,[13],inactive
same,outcome,[14],inactive
same,outcome,[15],inactive
same,outcome,[16],inactive
same,outcome,[17],inactive
same,AC50,[18],78.4 µM (active)
COP(=O)(CCC(=O)NCO)OC,outcome,[8],inactive
same,outcome,[10],inactive
same,outcome,[12],inactive
CCC1(c2ccccc2)C(=O)N=C(O)NC1=O (stereo not given),outcome,[15],inactive
same,outcome,[16],inactive
same,outcome,[17],inactive
same,outcome,[18],inactive
c1cc2c3c(cccc3c1)CC2,outcome,[19],inactive
same,outcome,[20],inactive
ClC(Cl)=C(c1ccc(Cl)cc1)c1ccccc1Cl,AC50,[1],27.3 µM (active)
same,AC50,[2],31.1 µM (active)
same,AC50,[3],5.1 µM (active)
same,AC50,[4],32.2 µM (active)
same,AC50,[5],5.45 µM (active)
same,AC50,[6],9.45 µM (active)
same,AC50,[7],9.38 µM (active)
CCCCC(CC)COC(=O)c1c(Br)c(Br)c(Br)c(Br)c1C(=O)OCC(CC)CCCC (stereo not given),outcome,[1],inactive
same,outcome,[2],inactive
same,outcome,[3],inactive
same,outcome,[4],inactive
same,outcome,[5],inactive
same,outcome,[6],inactive
same,outcome,[7],inactive
CCOP(=S)(S)OCC,outcome,[1],inactive
same,outcome,[2],inactive
same,outcome,[3],inactive
same,outcome,[4],inactive
same,outcome,[5],inactive
same,outcome,[6],inactive
same,outcome,[7],inactive
O=P(OCC(Br)CBr)(OCC(Br)CBr)OCC(Br)CBr (stereo not given),AC50,[1],17.4 µM (active)
same,AC50,[2],33.6 µM (active)
same,AC50,[3],17.4 µM (active)
same,AC50,[4],27.7 µM (active)
same,outcome,[5],inactive
same,outcome,[6],inactive
same,outcome,[7],inactive
N#Cc1c(-c2ccc(Cl)cc2)[nH]c(C(F)(F)F)c1Br,AC50,[1],1.14 µM (active)
same,AC50,[2],10.8 µM (active)
same,AC50,[3],0.71 µM (active)
same,AC50,[4],1.63 µM (active)
same,AC50,[5],0.329 µM (active)
same,outcome,[6],inactive
same,outcome,[7],inactive
O=S1(=O)OCC2C(CO1)C1(Cl)C(Cl)=C(Cl)C2(Cl)C1(Cl)Cl (stereo not given),AC50,[1],16.1 µM (active)
same,AC50,[2],31 µM (active)
same,outcome,[3],inactive
same,AC50,[4],28.3 µM (active)
same,outcome,[5],inactive
same,outcome,[6],inactive
same,outcome,[7],inactive
NC(=O)C(F)(F)C(F)(F)F,outcome,[1],inactive
same,outcome,[2],inactive
same,outcome,[3],inactive
same,outcome,[4],inactive
same,outcome,[5],inactive
same,outcome,[6],inactive
same,outcome,[7],inactive
same,outcome,[8],inactive
same,outcome,[9],inactive
same,outcome,[10],inactive
same,outcome,[11],inactive
same,outcome,[12],inactive
O=c1ssc(Cl)c1Cl,AC50,[1],4.51 µM (active)
same,AC50,[2],8.17 µM (active)
same,AC50,[3],6.69 µM (active)
same,AC50,[4],6.3 µM (active)
same,AC50,[5],6.24 µM (active)
same,AC50,[6],11.4 µM (active)
same,AC50,[7],7.41 µM (active)
CC(Cl)CN(C)C (stereo not given),outcome,[1],inactive
same,outcome,[2],inactive
same,AC50,[3],20 µM (active)
same,outcome,[4],inactive
same,outcome,[5],inactive
same,outcome,[6],inactive
same,outcome,[7],inactive
